ST2 inh – inhibitors of human ST2 (IL1RL1) binding to IL-33, primary screen, biochemical, AlphaLISA. hit rate 2.3% among 78,000. AlphaLISA ST2-Fc/biotin-IL-33 interaction, 1 h. inhibition, % for hits at 17 µM. Interleukin-1 receptor-like 1 (Homo sapiens), Q01638; in the data active = inhibition above about 30%
Target sequence (Q01638 whole entry, looked up): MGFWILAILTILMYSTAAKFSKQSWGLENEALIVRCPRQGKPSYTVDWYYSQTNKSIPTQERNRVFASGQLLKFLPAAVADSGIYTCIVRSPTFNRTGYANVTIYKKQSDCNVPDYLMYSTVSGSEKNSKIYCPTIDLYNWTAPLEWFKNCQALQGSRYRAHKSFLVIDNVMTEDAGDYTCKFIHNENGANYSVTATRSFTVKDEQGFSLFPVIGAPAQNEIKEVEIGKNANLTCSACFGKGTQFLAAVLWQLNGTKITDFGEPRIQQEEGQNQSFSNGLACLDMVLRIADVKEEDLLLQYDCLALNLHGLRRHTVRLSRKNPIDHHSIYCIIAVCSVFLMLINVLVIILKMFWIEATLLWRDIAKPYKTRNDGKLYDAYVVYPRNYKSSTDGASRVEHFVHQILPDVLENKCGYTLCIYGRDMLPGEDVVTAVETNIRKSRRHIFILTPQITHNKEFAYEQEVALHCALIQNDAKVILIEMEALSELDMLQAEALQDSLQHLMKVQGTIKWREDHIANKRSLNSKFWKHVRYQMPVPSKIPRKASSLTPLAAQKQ
* = called active by the depositor; i = inactive; ! = not confirmed by another sample. Many of the other results were omitted from the sample, so hits are more common in it than they were.

SMILES	ST2 inh
O=c1[nH]c(/C=C\c2ccccc2Cl)nc2ccccc12	44.0%*
Cc1ccccc1NC(=O)C1C2CCCCC21 (stereo not drawn)	i
O=[N+]([O-])c1cc2c(cc1C=Nc1ccc(O)c(-c3nc4ccccc4[nH]3)c1)OCO2	30.0%*
COc1ccc(-n2c(SCC(N)=O)nc3c([nH]c4ccccc43)c2=O)cc1	i
O=C1CC(c2ccc(F)c(Br)c2)c2ccc3ccccc3c2N1 (stereo not drawn)	i
O=c1oc2ccccc2cc1-c1csc(Nc2ncccn2)n1	34.0%*
CN(Cc1nnc(-c2ccccc2)o1)C(=O)c1cn(Cc2c(F)cccc2F)nn1	i
Cc1ccc(S(=O)(=O)N=C2C=C(Nc3cccc(C)c3)C(=O)c3ccccc32)cc1	84.0%*
CCn1cc(S(=O)(=O)CC(=O)NC2CCCCC2)c2ccccc21	i
O=C(Nc1c(C(=O)Nc2ccccc2F)oc2ccccc12)c1cccs1	i
O=[N+]([O-])c1cc(C=Nc2c(-c3ccco3)nc3ccccn23)c(Cl)cc1Cl	44.0%*
Cc1nn(S(=O)(=O)c2ccccc2[N+](=O)[O-])c(C)c1Sc1ccc([N+](=O)[O-])cc1	43.0%*
CC(C)c1nc(CN(C)Cc2coc3ccccc3c2=O)cs1	i
CCCCN(C)Cc1ccc([N+](=O)[O-])cc1	i
Cc1ccccc1C1C(C#N)=C(N)OC2=C1C(=O)CC(C)(C)C2 (stereo not drawn)	i
O=C(Cn1c(=O)n(-c2ccc(F)cc2)c(=O)c2sccc21)Nc1ccc(F)cc1	i
Cn1c(=O)n(C)c2cc(CNC(=O)Cc3c[nH]c4ccccc34)ccc21	30.0%*
CCOc1ccccc1/C=C(\C#N)c1nc(-c2ccc([N+](=O)[O-])cc2)cs1	i
Cc1ccc(C(=O)N(c2ccc(F)cc2)C2C=CS(=O)(=O)C2)cc1C (stereo not drawn)	i
CCN(CC)CCNC(=O)C1(O)c2ccccc2NC(=O)N1c1ccccc1 (stereo not drawn)	i
O=C(NC1CCCCC1)c1ccc2nc3cc(Cl)ccc3c(=O)n2c1	i
COc1ccc(C2CC(=O)C3=C(C2)Nc2ccccc2NC3c2cccs2)cc1 (stereo not drawn)	i
COC(=O)[C@@H]1Cc2ncn(Cc3ccc(Cl)cc3)c2CN1Cc1ccc(F)cc1	i
COc1cccc(C(=O)Nc2ccc(Cl)c(N3CCCS3(=O)=O)c2)c1	i
Cn1c(Br)nc2c1c(=O)n(Cc1ccccc1)c(=O)n2C	i
SMILES	ST2 inh
CCC(C)NC(=O)C1CC(=O)N(c2ccc(F)cc2)C1 (stereo not drawn)	33.0%*
O=C(CN1C(=O)c2ccccc2C1=O)Oc1cccc2cccnc12	i
Cc1ccn2c(NC3CCCC3)c(-c3ccccn3)nc2c1	38.0%*
CNCC(=O)N1CCCC1c1nc2c(C)cccc2[nH]1 (stereo not drawn)	i
O=C(c1cc(-c2ccccc2O)n[nH]1)N1CCCC(N2CCCC2=O)C1 (stereo not drawn)	i
COc1cc(NC(=O)c2cc3cc4ccc(Cl)cc4nc3o2)cc(OC)c1OC	i
COC(=O)[C@]1(O)C[C@@H](O)[C@@H](O)[C@H](OC(=O)/C=C/c2ccc(O)c(O)c2)C1	i
CCOc1cc(C(Nc2ccccn2)c2ccc3cccnc3c2O)ccc1O (stereo not drawn)	i
CC(C)C(NS(=O)(=O)c1cccs1)C(=O)NC1CCCCCC1 (stereo not drawn)	i
CCOc1ccccc1NS(=O)(=O)c1cc([N+](=O)[O-])ccc1C	i
Cc1ccc(NC(=O)COc2c(C)ccc(C)c2C)c([N+](=O)[O-])c1	33.0%*
O=[N+]([O-])c1ccc(Cl)c(N=Cc2ccc(Br)c([N+](=O)[O-])c2)c1	i
O=C(Nc1nonc1-c1nc2ccccc2[nH]1)c1ccccc1Cl	32.0%*
COc1ccc2cc3cc(C(=O)Nc4ccc(C)cc4Cl)oc3nc2c1	i
Cc1cc(N2CCN(c3cc(N4CCN(CCO)CC4)ccc3[N+](=O)[O-])CC2)c2ccccc2n1	i
Cc1ccc(N2NC(=O)/C(=C/c3ccc(Cl)cc3Cl)C2=O)cc1Cl	i
c1ccc2c(Nc3ccc4c(c3)OCO4)c3c(nc2c1)CCC3	i
O=C(O)c1ccc(NCc2cccs2)cc1	i
CCCOc1ccc(/C=C2\N=C(c3ccc(Cl)cc3)OC2=O)cc1OC	i
Cc1ccc2c(c1)c1c3n2CCN(CCC#N)C3CCC1 (stereo not drawn)	i
COc1ccc(COC(=O)C2=C(C)Nc3nc4ccccc4n3C2c2ccco2)cc1 (stereo not drawn)	i
O=C(c1ccc(Br)o1)N1CCCC1	i
CC(=O)Nc1ccc(CN2CCN(c3ccc(Cl)cc3)CC2)cc1	i
COc1ccccc1-c1nc(C(N)=O)c2c(n1)n(-c1ccc(C)c(C)c1)c(=O)n2C	i
COc1ccc(-n2c(=O)c3ccccc3n(Cc3ccccc3C#N)c2=O)c(OC)c1	i
SMILES	ST2 inh
Cc1ccc(CN2C[C@H](O)C[C@H]2c2nc(-c3cccc([N+](=O)[O-])c3)no2)cc1	i
C1Cc2nn3c(c2C1)n1nc2c(c1n1nc4c(c31)CCC4)CCC2	i
COc1ccc(C[C@H](NC(=O)C2=C[C@@H](NC(=O)c3ccc(C)cc3)[C@@H](O)[C@H](O)C2)C(N)=O)cc1	i
OCCn1c(-c2ccc(I)cc2)csc1=Nc1ccccc1	42.0%*
NCC1CN(Cc2ccccc2Cn2cccn2)CCO1 (stereo not drawn)	i
Cc1ccc(-n2ncc3c(NC(C)C)ncnc32)c(C)c1	i
Cc1nn(C(=O)C2CC2)c(C)c1Sc1ccccc1	i
CCCN1CCN(C(=O)CNC(=O)Cn2ccc3ccccc3c2=O)CC1	i
O=[N+]([O-])c1ccc(-c2nc(NCc3cccnc3)c3ccccc3n2)cc1	96.0%*!
COc1ccc2cc(C(N)=O)c(=Nc3ccc(C)cc3)oc2c1	i
CC(=O)Nc1ccc(N2CCOCC2)cc1	i
CCOc1ccc(-c2csc(NC(=O)c3ccc(OC)c(OC)c3)n2)cc1	i
O=C(Nc1ccc(N2CCCC2)cc1)c1cc(I)ccc1Cl	51.0%*
Cc1nn(C(=O)c2ccco2)c(C)c1Sc1ccccc1	i
CCC(=O)N1CCc2cc(Br)cc(S(=O)(=O)NC(C)C)c21	i
CS(=O)(=O)c1nc2ccccc2n1Cc1ccccc1Cl	i
Cc1ccc(S(=O)(=O)Nc2cccc(Cl)c2)cc1	i
Cc1cc([N+](=O)[O-])ccc1NC(=O)COc1ccc(C(C)C)cc1	i
